# Compound activity: PubChem, National Center for Advancing Translational Sciences (NCATS)
# GPT2 inh = Primary qHTS assay for inhibitors of Glutamate pyruvate transaminase 2 (GPT2) | Recombinant GPT2, coupled pyruvate oxidase/HRP Amplex Red fluorescence | Potency, µM (top dose mostly 57.7 µM), inactives show at the highest dose activity change, negative = inhibition, most hits filed as inhibitors | Alanine aminotransferase 2 (Homo sapiens), Q8TD30 | actives 0.25% (n = 100,000); also: nearly all actives have a fitted effect of over 60% in size
# Target sequence (Q8TD30 whole entry, looked up): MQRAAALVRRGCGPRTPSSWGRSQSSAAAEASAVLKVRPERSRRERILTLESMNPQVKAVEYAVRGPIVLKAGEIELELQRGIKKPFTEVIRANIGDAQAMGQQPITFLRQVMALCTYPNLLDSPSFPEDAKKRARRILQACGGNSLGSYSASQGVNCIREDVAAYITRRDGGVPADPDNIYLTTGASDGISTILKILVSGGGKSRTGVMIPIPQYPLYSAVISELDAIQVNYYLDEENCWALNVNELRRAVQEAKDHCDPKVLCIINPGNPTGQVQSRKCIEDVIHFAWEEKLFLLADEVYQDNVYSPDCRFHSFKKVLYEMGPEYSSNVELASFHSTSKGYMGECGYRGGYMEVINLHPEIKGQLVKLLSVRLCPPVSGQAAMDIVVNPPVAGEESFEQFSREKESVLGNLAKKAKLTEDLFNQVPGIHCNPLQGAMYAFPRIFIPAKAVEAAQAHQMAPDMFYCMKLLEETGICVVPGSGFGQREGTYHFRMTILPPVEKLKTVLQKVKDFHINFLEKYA
#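 GPT2 10ng/uL, a-KG 250uM, L-Ala 2mM, HEPES pH7.5 + 0.0001% Tween; 30 min RT. Then Amplex mix (PO/HRP/ThPP), 30 min RT dark, fluorescence. AOA 50uM used as positive control.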
# NPR1 antag = Natriuretic polypeptide receptor (hNpr1) antagonism - Primary qHTS | HEK293 hNpr1 GloSensor cGMP, ANP-stimulated luminescence | actives 1.6% (n = 76,000) | AID 1347048, 2019 | Atrial natriuretic peptide receptor 1 (Homo sapiens), P16066 | Potency, µM (series often up to 46.3 µM), for the others: at the top dose activity change, negative = inhibition, hits mostly inhibitors; calls by dose curve; also: nearly all actives have a fitted effect of over 60% in size
#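 HEK293 cells stably expressing human Npr1 and cGMP GloSensor pGS-40F, loaded 2 h with 2% GloSensor reagent, given compound 30 min at room temperature. Luminescence read before and 20 min after 0.1 nM hNppA.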
# FLuc inh = Firefly luciferase inhibition profiling of diverse chemical library using quantitative high-throughput screening. Luciferin 4-monooxygenase (Photinus pyralis), P08659. purified P. pyralis luciferase, luminescence, biochemical. Potency, µM (series often up to 115 µM), usual class: inhibitors. actives 2.5% (n = 76,000); also: nearly all actives have a fitted effect of over 65% in size
#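 Inhibitors were tested against purified firefly luciferase in a biochemical, low-substrate format (both substrates at 10uM) and luminescence measured with a CCD imager.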
# HEK cytotox = Cytotoxic Profiling in HEK 293 Cell Line of Diverse Libraries Using Quantitative High-Throughput Screening; Potency, µM (highest dose often 115 µM), for inactives: at the top dose activity change, negative = cytotoxicity, hits mostly inhibitors; actives 6.6% (n = 94,000); HEK 293 viability, ATP luminescence (CellTiter-Glo), 48-72 h; also: nearly all actives have a fitted effect of over 60% in size
#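 qHTS cytotoxicity; HEK 293, 250 cells/well; compound pinned; 48 or 72 hr, 37 degree Celsius, 5% CO2, 95% humidity; CellTiter-Glo, 10 min RT; luminescence (ATP).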
# 3T3 cytotox = Cytotoxic Profiling in NIH 3T3 Cell Line of Diverse Libraries Using Quantitative High-Throughput Screening. NIH 3T3 viability, CellTiter-Glo ATP luminescence, 48-72 h. Potency, µM (top dose mostly 96.7 µM), for inactives: at the highest dose activity change, negative = cytotoxicity, usual class: inhibitors. actives 4.3% (n = 94,000). AID 1345082, 2018; also: nearly all actives have a fitted effect of over 55% in size
#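 First NIH 3T3 cells are plated at 400 cells/well; next compound is pinned in; then plates incubate 48 or 72 hr at 37 °C; finally CellTiter-Glo is added and luminescence read after 10 min.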
# Numbers without * were called inactive; i = inactive; ? = inconclusive; nt = no result shown; ! = a repeat was not active; [ ] = another dose, or the depositor's remark. This is a sample that favours compounds with a hit; in the whole collection about 10% have one here. Unless noted, calls follow the shape of the dose curve; as a rule, active = well fitted curve in the direction sought with a large enough effect; inconclusive = small, poorly fitted or top-dose-only effect, or another doubt; inactive = no such curve, though single readings can be large; an effect the other way counts as inactive or inconclusive. % is scaled to controls: 0 for no effect and ±100 for the full control effect; potency is read from the fitted curve at half-maximal effect.
SMILES,GPT2 inh,NPR1 antag,FLuc inh,HEK cytotox,3T3 cytotox
O=C1Nc2ccccc2C12CCN(Cc1cccc3ccccc13)C2 (centres undefined),-2.3%,nt,nt,79.4µM*,79.4µM*
CN(Cc1ccc(N2CCCCC2)cc1)C(=O)CCC[C@H]1NC[C@@H]2C[C@H]1CN(Cc1ccccc1)C2,i,-2.2%,i,?,17.8µM*
O=[S+]1([O-])CCN(Cc2ccc(-c3cnc4c(OCc5ccccc5)nccn34)cc2)CC1,?,11.2µM*,?,35.5µM*,22.4µM*
O=C(Nc1ccccc1F)C1CCCN(Cc2cccc(-c3ccc(F)cc3F)c2)C1 (centres undefined),-3.5%,nt,nt,?,?
Cc1ccc(-c2cccc(CN3CCCC3C(=O)NCC(F)F)c2)cc1Cl (centres undefined),nt,nt,nt,39.8µM*,?
Cc1ccc([S+](=O)([O-])N2CCCC(C(=O)N3CCC(c4nc5ccncc5[nH]4)C3)C2)cc1 (centres undefined),i,nt,nt,-0.5%,-19.3%
COCCOC1CCOC2(CCN(C(=O)CCc3ccc(OC)cc3)CC2)C1 (centres undefined),i,19.4%,i,-4.3%,-23.4%
O=C(NC1COC1)c1ccc2c(c1)C1(CCN(CC3CC3)C1)CN2Cc1ccccc1 (centres undefined),-4.1%[88.5 µM],2.6%[70.6 µM],i,?,-25.2%[138 µM]
O=C(Nc1ccc(Oc2ccccc2)cc1)O[C@@H]1CO[C@H]2[C@@H]1OC[C@@H]2NC(=O)c1ccccn1,1.8%,11.2µM*,?,?,?
O=C(c1ccc(F)cc1F)N1CCN(c2cc(-c3ccccc3)[nH]n2)CC1,-4.8%,-1.6%,i,?,-26.6%
N#Cc1cccc(-c2ccnc(N[C@H]3CO[C@H]4[C@@H]3OC[C@H]4OC(=O)Nc3cccc(C(F)(F)F)c3)n2)c1,?,?,i,28.2µM*,-21.8%
CC1Oc2ccc(NC(=O)c3ccccc3Cl)cc2CN(Cc2ccc(F)cc2)C1=O (centres undefined),-17.8%,-16.2%,i,39.8µM*,?
O=C(NC1CCCN(Cc2ccc(-c3cncnc3)cc2)C1)c1ccc(C(F)(F)F)cc1 (centres undefined),0.3%,nt,nt,?,?
c1ccc(-c2cn3c(n2)CO[C@@H](CNCc2ccc4ccccc4n2)C3)cc1,4.9%[88.5 µM],-6.8%[70.6 µM],i,?,?
COc1ccc2cc(CN3CCC(OC)CC3)c(-c3cccc(C)c3)nc2c1,-13.9%,-6.2%,i,?,-17.9%
Cc1nn(-c2ccccc2)c2c1C(C1CC1)N(C1CCN(C(=O)Cc3ccc(F)cc3)C1)C2=O (centres undefined),nt,nt,nt,35.5µM*,?
O=C(NCc1cccc(Cl)c1)c1noc(-c2ccc3c(c2)OCO3)n1,i,0.8%,?,39.8µM*,?
CC(C)c1ccc(CN2CCc3c(n(Cc4ccccc4)n(-c4ccccc4)c3=O)C2)cc1,?,-16.6%,i,?,?
CN1CCN(c2cc(=O)c3ccnc(-c4ccccc4O)c3o2)CC1,1.5%[88.5 µM],-7.0%[70.6 µM],i,-5.5%[172 µM],22.4µM*
COCc1ccc2c(c1)c(OC(C)(C)C(=O)NCc1ccncc1)nn2Cc1ccccc1,-2.5%,3.5%,i,-27.8%,28.2µM*
CC(C)Cn1c(=O)c(C(=O)Nc2cccc(Cl)c2)nc2cccnc21,?,nt,nt,-8.9%,-1.2%
COc1ccccc1-c1ccc(C(=O)N2CCC(C(=O)NCC(F)F)CC2)cc1,-7.9%,nt,nt,?,-35.3%
CCOc1cccc(CN2CCCC23Cc2ccccc2CNC3=O)c1 (centres undefined),i,nt,nt,79.4µM*!,?
CCNc1cc(N2CCC(CCC(=O)Nc3cccc(OC)c3)CC2)ncn1,3.3%,?,?,?,-14.9%
CC(C)(O)CCc1cccc(C(=O)NCCCc2ccccn2)c1,3.2%[11.5 µM],1.3%,?,i,-1.4%
SMILES,GPT2 inh,NPR1 antag,FLuc inh,HEK cytotox,3T3 cytotox
COc1cc(F)cc(-c2ccc(COc3ccc4c(cnn4CCC(=O)O)c3)cc2)c1,-3.1%[88.5 µM],0.2%[70.6 µM],?,?,?
COc1ccccc1-c1cc(C(=O)Nc2ccc(C)cc2)nn2cnnc12,i,nt,nt,35.5µM*,-18.1%
Cc1ccc(-n2[nH]c(C)c(N=Nc3cccc(-c4cccc(C(=O)O)c4)c3O)c2=O)cc1C,1.93µM*,nt,nt,nt,nt
Cc1ccc(N2Cc3c(ncnc3N3CCC(O)CC3)CN(C)C2=O)cc1,i,-3.5%,i,2.8%,-8.9%
COc1ccc(-c2ccc(C(=O)N3CCN(Cc4ccccc4)CC3)cc2)nn1,nt,nt,nt,?,-29.7%
CCOC(=O)C(C)N1CCOc2c(O)cc(-c3cccc(Cl)c3)cc2C1 (centres undefined),1.8%[11.5 µM],?,i,44.7µM*,?
C#CCNC(=O)c1cc(-c2cccc(C(F)(F)F)c2)c2cccn2n1,i,nt,nt,?,50.1µM*
CC(=O)c1ccc(NC(=O)N2Cc3[nH]cnc3C[C@H]2c2nc(-c3ccc(F)cc3)no2)cc1,3.5%,-3.0%,?,-1.4%,89.1µM*
COc1cccc(N2C(=O)NC(=NC3CCCCC3)C23CCN(C(=O)c2ccccc2)CC3)c1,-25.3%,nt,nt,-3.6%,31.6µM*
O=C(Nc1ccccc1Cl)N1CCCC2(C1)Nc1cccnc1NC2=NC1CCCC1 (centres undefined),?,-11.8%,i,?,44.7µM*
O=S(=O)(c1cc(F)cc(F)c1)N1CCC(C2CCNC2)CC1 (centres undefined),i,-0.2%,i,-30.6%,?
Cc1noc(C)c1[S+](=O)([O-])N1CCC(C(=O)N2CCC(N3CCOCC3=O)CC2)CC1,3.9%,nt,nt,i,i
CC(C)CNC(=O)c1ccc2oc(-c3ccnc(Cl)c3)nc2c1,i,nt,nt,89.1µM*,?
CCOCCNC(=O)C1CCCN(Cc2cccc(-c3ccccc3OC)c2)C1 (centres undefined),i,nt,nt,39.8µM*,?
Cc1ccc(Nc2ccnc(N3CCCC(C(=O)NCc4cccs4)C3)n2)cc1 (centres undefined),i,nt,nt,10µM*,17.8µM*
CCN1CCN(C(=O)c2cc(-c3cccc(C(F)(F)F)c3)nc3c2cnn3C)CC1,0.6%,nt,nt,?,31.6µM*
CNC(=O)c1cc(C)nc2onc(C3CCCN([S+](=O)([O-])C(C)C)C3)c12 (centres undefined),nt,nt,nt,2.9%,2.3%
O=C(NCCc1ccc(Cl)cc1)c1ccc2nnc(-c3ccoc3)n2c1,i,nt,nt,?,?
COc1ccc(-c2cc(C[C@H]3CNCC[C@H]3CC(=O)NCc3ccc(OC)c(OC)c3)no2)cc1,-8.1%,0.6%,i,-28.6%,?
